{"source": "paper PMC5700166"}
{"molecular_target": "T1, GST-Nv-NF-kB (Ser allele) (Nematostella vectensis, UniProt A7UNT2 2-411)", "T1 sequence": "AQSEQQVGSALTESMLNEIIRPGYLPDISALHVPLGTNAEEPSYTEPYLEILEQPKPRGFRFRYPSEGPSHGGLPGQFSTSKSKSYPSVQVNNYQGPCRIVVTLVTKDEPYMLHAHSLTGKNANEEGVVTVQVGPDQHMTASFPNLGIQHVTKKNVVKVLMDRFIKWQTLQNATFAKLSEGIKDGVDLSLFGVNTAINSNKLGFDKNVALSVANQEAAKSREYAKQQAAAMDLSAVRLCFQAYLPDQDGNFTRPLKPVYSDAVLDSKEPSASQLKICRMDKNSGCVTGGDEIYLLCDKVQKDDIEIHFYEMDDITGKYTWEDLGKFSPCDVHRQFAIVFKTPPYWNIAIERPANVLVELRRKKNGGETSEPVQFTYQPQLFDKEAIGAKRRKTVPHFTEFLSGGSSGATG", "assay": "protein-binding microarray (PBM); PBM: ~300 nM protein, 6 mM HEPES pH 7.8, 80 mM KCl, 0.5 mM EDTA, 0.5 mM EGTA, 6% glycerol, 35 ng/ul poly-dIdC, 1% milk, 1 h, room temperature; Ap Aiptasia and Nv Nematostella (sea anemones) / Co Capsaspora / Aq Amphimedon (sponge) / Dm Drosophila / Hu human; RHD is the Rel homology domain; high values mean tight binding", "conditions": "dsDNA, one strand shown", "units": {"binding signal": "z-score"}}
{"sequence": "CCGATTAACATCACACTCCCCCCTGATGTTAATCGGGTCTTGATTCGCTTGACGCTGCTG", "binding signal": 4.56}
{"sequence": "CCGATTAACATCAGGTATTTCCATGATGTTAATCGGGTCTTGATTCGCTTGACGCTGCTG", "binding signal": 1.6}
{"sequence": "CCGATTAACATCAAACCCCCCCTTGATGTTAATCGGGTCTTGATTCGCTTGACGCTGCTG", "binding signal": 4.97}
{"sequence": "CCGATTAACATCAGGGCTCCCCCTGATGTTAATCGGGTCTTGATTCGCTTGACGCTGCTG", "binding signal": 5.09}
{"sequence": "CCGATTAACATCAAAATCACCCCTGATGTTAATCGGGTCTTGATTCGCTTGACGCTGCTG", "binding signal": 3.66}
{"sequence": "CCGATTAACATCATCAGGGGGGATGATGTTAATCGGGTCTTGATTCGCTTGACGCTGCTG", "binding signal": 3.78}
{"sequence": "CCGATTAACATCAAAAACCACCCTGATGTTAATCGGGTCTTGATTCGCTTGACGCTGCTG", "binding signal": 4.22}
{"sequence": "CCGATTAACATCAAAAAACCCCATGATGTTAATCGGGTCTTGATTCGCTTGACGCTGCTG", "binding signal": 6.05}
{"sequence": "CCGATTAACATCAAGGGGGGTTATGATGTTAATCGGGTCTTGATTCGCTTGACGCTGCTG", "binding signal": 5.24}
{"sequence": "CCGATTAACATCAAAGAGCCCCCTGATGTTAATCGGGTCTTGATTCGCTTGACGCTGCTG", "binding signal": 3.77}
{"sequence": "CCGATTAACATCACGGGGGGGGCTGATGTTAATCGGGTCTTGATTCGCTTGACGCTGCTG", "binding signal": 2.3}
{"sequence": "CCGATTAACATCAGGGGGTATTATGATGTTAATCGGGTCTTGATTCGCTTGACGCTGCTG", "binding signal": 6.38}
{"sequence": "CCGATTAACATCATGGTACTTGTTGATGTTAATCGGGTCTTGATTCGCTTGACGCTGCTG", "binding signal": 1.85}
{"sequence": "CCGATTAACATCATGGGGGGGAATGATGTTAATCGGGTCTTGATTCGCTTGACGCTGCTG", "binding signal": 4.89}
{"sequence": "CCGATTAACATCAAGGGGGGGAGTGATGTTAATCGGGTCTTGATTCGCTTGACGCTGCTG", "binding signal": 4.08}
{"sequence": "CCGATTAACATCAAGGGGGAGGGTGATGTTAATCGGGTCTTGATTCGCTTGACGCTGCTG", "binding signal": 3.99}
{"sequence": "CCGATTAACATCAGGGACGCCCCTGATGTTAATCGGGTCTTGATTCGCTTGACGCTGCTG", "binding signal": 3.51}
{"sequence": "CCGATTAACATCATGGGAAGGTTTGATGTTAATCGGGTCTTGATTCGCTTGACGCTGCTG", "binding signal": 1.52}
{"sequence": "CCGATTAACATCAGACATGGGAATGATGTTAATCGGGTCTTGATTCGCTTGACGCTGCTG", "binding signal": 1.34}
{"sequence": "CCGATTAACATCAGGGGACCCCCTGATGTTAATCGGGTCTTGATTCGCTTGACGCTGCTG", "binding signal": 5.69}
{"sequence": "CCGATTAACATCACGGAATTCCCTGATGTTAATCGGGTCTTGATTCGCTTGACGCTGCTG", "binding signal": 6.06}
{"sequence": "CCGATTAACATCAGAAATGCCCCTGATGTTAATCGGGTCTTGATTCGCTTGACGCTGCTG", "binding signal": 3.44}
{"sequence": "CCGATTAACATCAAACATCCCCCTGATGTTAATCGGGTCTTGATTCGCTTGACGCTGCTG", "binding signal": 6.41}
{"sequence": "CCGATTAACATCAAAAAGCCCCGTGATGTTAATCGGGTCTTGATTCGCTTGACGCTGCTG", "binding signal": 6.26}
{"sequence": "CCGATTAACATCAGATAAACCCCTGATGTTAATCGGGTCTTGATTCGCTTGACGCTGCTG", "binding signal": 3.09}
{"sequence": "CCGATTAACATCAGAAGACCCCCTGATGTTAATCGGGTCTTGATTCGCTTGACGCTGCTG", "binding signal": 3.72}
{"sequence": "CCGATTAACATCACTTTGGGAAATGATGTTAATCGGGTCTTGATTCGCTTGACGCTGCTG", "binding signal": 1.89}
{"sequence": "CCGATTAACATCAACTCCCCCCCTGATGTTAATCGGGTCTTGATTCGCTTGACGCTGCTG", "binding signal": 4.48}
{"sequence": "CCGATTAACATCAAATGTGGGAATGATGTTAATCGGGTCTTGATTCGCTTGACGCTGCTG", "binding signal": 1.31}
{"sequence": "CCGATTAACATCAGAAACCCCCATGATGTTAATCGGGTCTTGATTCGCTTGACGCTGCTG", "binding signal": 6.17}
{"sequence": "CCGATTAACATCACCGCTTCCCTTGATGTTAATCGGGTCTTGATTCGCTTGACGCTGCTG", "binding signal": 1.69}
{"sequence": "CCGATTAACATCAAAACACCCCCTGATGTTAATCGGGTCTTGATTCGCTTGACGCTGCTG", "binding signal": 5.6}
{"sequence": "CCGATTAACATCAGAAAATCACCTGATGTTAATCGGGTCTTGATTCGCTTGACGCTGCTG", "binding signal": 4.87}
{"sequence": "CCGATTAACATCAGCCCCCCCCATGATGTTAATCGGGTCTTGATTCGCTTGACGCTGCTG", "binding signal": 2.7}
{"sequence": "CCGATTAACATCAGGGAAAGGGATGATGTTAATCGGGTCTTGATTCGCTTGACGCTGCTG", "binding signal": 3.11}
{"sequence": "CCGATTAACATCACTAATCCCCCTGATGTTAATCGGGTCTTGATTCGCTTGACGCTGCTG", "binding signal": 6.57}
{"sequence": "CCGATTAACATCAGGGGGAGTTATGATGTTAATCGGGTCTTGATTCGCTTGACGCTGCTG", "binding signal": 6.11}
{"sequence": "CCGATTAACATCAGAAAGTTCCCTGATGTTAATCGGGTCTTGATTCGCTTGACGCTGCTG", "binding signal": 3.65}
{"sequence": "CCGATTAACATCAAAAAATCTCCTGATGTTAATCGGGTCTTGATTCGCTTGACGCTGCTG", "binding signal": 1.5}
